Experiments:
Details in all cases: concentration: 1 μM, replicates: in singlicate; n = 1
MTOR = tested on: MTOR
MUSK = tested on: MUSK
MYLK2 = tested on: MYLK2
MYLK4 = tested on: MYLK4
MYLK = tested on: MYLK
MYO3A = tested on: MYO3A
MYO3B = tested on: MYO3B
NDR1 = tested on: T1, NDR1
T1 construct: gene STK38

NDR2 = tested on: NDR2
NEK10 = tested on: NEK10
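Also: KINOMEscan kinase panel screen.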

Row | Structure (SMILES) | %Inh (MTOR) [%] | %Inh (MUSK) [%] | %Inh (MYLK2) [%] | %Inh (MYLK4) [%] | %Inh (MYLK) [%] | %Inh (MYO3A) [%] | %Inh (MYO3B) [%] | %Inh (NDR1) [%] | %Inh (NDR2) [%] | %Inh (NEK10) [%]
1 | O=C(Nc1ccccc1F)NC1CCN(c2ccnc(Nc3ccc(F)cc3)n2)CC1 [GSK1379800] | 17 | 3 | 16 | 10 | 8 | 37 | 0 | 7 | 0 | 5
2 | COc1ccc(-c2coc3ccc(-c4nnc(SCc5ccc(OC)c(C(F)(F)F)c5)o4)cc23)cc1 | 0 | 1 | 0 | 0 | 15 | 8 | 36 | 20 | 0 | 0
3 | O=C(O)C(F)(F)F.O=C(O)C(F)(F)F.O=c1[nH]ccc2nc(N[C@@H]3CCCNC3)nc(Nc3ccc(S(=O)(=O)N4CCOCC4)cc3)c12 [GSK2177277] | 9 | 98.2 | 33 | 91.3 | 96.9 | 52 | 0 | 97.4 | 74 | 93.6
4 | CC(C)(C)c1ccc2nccc(Nc3cccc(O)c3)c2c1 [GW856795] | 0 | 0 | 0 | 0 | 20 | 6 | 5 | 0 | 0 | 0
5 | Cl.NC(=O)c1cccc(Nc2nccc(Nc3ccc(Oc4c(Cl)cccc4Cl)c(Cl)c3)n2)c1 [GW659009] | 0 | 5 | 0 | 0 | 0 | 0 | 0 | 17 | 0 | 0
6 | CC(=O)Nc1nc2cnc(Nc3cc(NC(=O)c4cccc(C5(C#N)CC5)c4Cl)ccc3C)nc2s1 | 4 | 12 | 0 | 0 | 0 | 0 | 0 | 0 | 0 | 1
7 | CC(C)c1nc(-c2cccc(NS(=O)(=O)c3c(F)cccc3F)c2F)c(-c2ccnc(Nc3ccc(N4CCOCC4)nc3)n2)s1 [GSK2008607] | 10 | 10 | 0 | 0 | 18 | 78 | 65 | 62 | 65 | 0
8 | COc1ccc(Nc2nccc(NCCNC(=O)c3cc4ccccc4s3)n2)cc1 [GSK1379896] | 0 | 8 | 0 | 6 | 18 | 5 | 0 | 9 | 0 | 0
9 | Fc1ccc(-c2ncn(C3CCNCC3)c2-c2ccnc(Oc3ccc(-c4ccccc4)cc3)n2)cc1 [SB-245391] | 0 | 40 | 0 | 21 | 16 | 24 | 17 | 31 | 13 | 0
10 | COc1cccc(C2=C(Nc3ccc(Cl)c(C(=O)O)c3)C(=O)NC2=O)c1 [SB-390769] | 18 | 17 | 21 | 60 | 100 | 20 | 0 | 100 | 0 | 73
11 | Cc1cccc(Nc2nc(N[C@H]3CCNC3)ncc2C(N)=O)c1.Cl [GSK2197149] | 0 | 0 | 0 | 81 | 16 | 2 | 0 | 0 | 0 | 56
12 | Nc1ncnc2c1nc(-c1ccccc1)n2-c1ccccc1 [SKF-97293] | 8 | 11 | 0 | 25 | 32 | 13 | 38 | 32 | 14 | 21
13 | Clc1ccc(-c2nn3ncccc3c2-c2ccnc(Nc3ccc4c(c3)OCCO4)n2)cc1 [GW829116] | 0 | 0 | 0 | 0 | 0 | 7 | 1 | 34 | 8 | 0
14 | CN(C)S(=O)(=O)c1cc(-c2ccc3nccc(-c4cccc(S(N)(=O)=O)c4)c3c2)cnc1N [GSK1669921] | 100 | 16 | 0 | 11 | 35 | 0 | 1 | 17 | 0 | 9
15 | COc1cccc(C(=O)Nc2cccc(Oc3ccc4nc(NC(=O)C5CC5)cn4n3)c2)c1 | 0 | 0 | 0 | 0 | 33 | 14 | 0 | 19 | 10 | 0
16 | O=C(Nc1cccc(Oc2ccc3nc(NC(=O)C4CC4)cn3n2)c1)c1ccccc1C(F)(F)F | 15 | 11 | 0 | 0 | 10 | 0 | 0 | 26 | 0 | 0

Row | Structure (SMILES) | %Inh (MTOR) [%] | %Inh (MUSK) [%] | %Inh (MYLK2) [%] | %Inh (MYLK4) [%] | %Inh (MYLK) [%] | %Inh (MYO3A) [%] | %Inh (MYO3B) [%] | %Inh (NDR1) [%] | %Inh (NDR2) [%] | %Inh (NEK10) [%]
17 | O=C(Nc1cccc(-c2nn3ncccc3c2-c2ccnc(Nc3ccccc3)n2)c1)c1c(F)cccc1F [GSK198271] | 10 | 4 | 0 | 0 | 7 | 6 | 30 | 11 | 0 | 0
18 | COc1cc(Nc2nccc(-c3c(-c4cccc(NC(=O)c5c(F)cccc5F)c4)nn4ncccc34)n2)cc(OC)c1OC [GSK327238] | 8 | 25 | 10 | 7 | 9 | 38 | 40 | 20 | 0 | 15
19 | O=C(Nc1cccc(-c2nn3ccccc3c2-c2ccnc(Nc3cccc(F)c3)n2)c1)c1c(F)ccc(F)c1Cl [GSK357952] | 0 | 11 | 10 | 0 | 5 | 0 | 0 | 41 | 0 | 44
20 | Nc1ncc(-c2cccnc2)c2scc(-c3ccc4c(c3)CCN4C(=O)Cc3ccccc3)c12 [GSK683281] | 0 | 39 | 32 | 11 | 33 | 17 | 6 | 29 | 0 | 14
21 | Cn1cc(-c2ccc3c(c2)CCN3C(=O)Cc2cccc(F)c2)c2c(N)ncnc21 [GSK2603358] | 16 | 5 | 83 | 0 | 18 | 51 | 5 | 0 | 7 | 22
22 | Oc1cc(Nc2ccnc3cc(I)ccc23)ccc1F [GW552771] | 11 | 5 | 0 | 1 | 17 | 0 | 0 | 0 | 0 | 9
23 | COC(=O)Nc1nc2cc(Oc3ccc(NC(=O)Nc4cc(C(F)(F)F)ccc4F)cn3)ccc2[nH]1.Cl.Cl [GW681170] | 2 | 99.4 | 0 | 0 | 16 | 21 | 0 | 20 | 14 | 7
24 | c1ccc(Oc2ccc(Nc3ccnc4cc(-c5ccc(CNCCN6CCOCC6)o5)ccc34)cc2)nc1 [GW567145] | 23 | 1 | 0 | 0 | 0 | 24 | 0 | 16 | 40 | 0
25 | Cl.Cl.NCC(NC(=O)c1cc(-c2ccccc2)c(-c2ccnc3[nH]ccc23)s1)c1ccccc1 (centres unmarked) [GSK1321561] | 0 | 13 | 17 | 94.9 | 26 | 14 | 0 | 24 | 16 | 25
26 | Nc1n[nH]c2cnc(-c3ccccc3)cc12 [SB-642124] | 14 | 99.9 | 6 | 69 | 3 | 8 | 0 | 20 | 0 | 47
27 | O=C(Nc1n[nH]c2nc(-c3ccc(O)cc3)ccc12)C1CC1 [SB-710363] | 0 | 0 | 79 | 31 | 35 | 62 | 9 | 0 | 4 | 0
28 | Cc1cccc(NC(=O)Nc2ccc(Oc3ncnc4ccn(C)c34)cc2)c1 | 26 | 17 | 0 | 0 | 0 | 0 | 5 | 30 | 0 | 0
29 | Cc1ccc(F)c(C(=O)Nc2cccc(-c3nn4ccccc4c3-c3ccnc(Nc4cccc(F)c4)n3)c2)c1F [GSK361061] | 13 | 22 | 17 | 0 | 33 | 10 | 0 | 15 | 0 | 11
30 | COc1cc2c(cc1OCCN1CCNCC1)ncc1c3ccc(C#N)cc3[nH]c21 | 19 | 0 | 68 | 70 | 47 | 0 | 0 | 3 | 0 | 20
31 | Nc1ncc(-c2ccc3nccc(-c4ccncc4)c3c2)cc1S(=O)(=O)N1CCOCC1 [GSK1627798] | 99.3 | 0 | 0 | 0 | 20 | 0 | 0 | 6 | 0 | 16
32 | CN(c1ccc(NC(=O)Nc2cc(C(F)(F)F)ccc2F)cc1)c1ccnc(Nc2ccc(S(N)(=O)=O)cc2)n1 [GW809893] | 0 | 95.3 | 65 | 16 | 0 | 50 | 37 | 27 | 11 | 0

Reference: article PMC5540273 (PLoS ONE, 2017)
